The list is not random: actives were taken first. Their share in the collection is about 2.4%.
POLK inh: DNA polymerase kappa (human) inhibition; Q9UBT6; Potency, µM (top dose mostly 107 µM), for the others: at the top dose activity, negative = inhibition, actives largely listed as inhibitors; hit rate 0.53% among 400,000; purified Pol kappa, fluorescent DNA synthesis assay, 10 min; note: % is set by controls: 0 for no effect and ±100 for the full control effect
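Here, compound and 10 nM enzyme are combined for 15 min at room temperature; adding 50 nM substrate (final) starts DNA synthesis, tracked by fluorescence at 0 and 10 min against buffer-only wells.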
FEN1 inh: blocks human flap endonuclease 1; Recombinant FEN1 flap cleavage, fluorescence, 15 min; P39748; hit rate 0.35% among 390,000; Potency, µM (highest dose often 114 µM), without a hit: at the highest dose activity change, negative = inhibition, most hits filed as inhibitors; note: % is set by controls: 0 for no effect and ±100 for the full control effect; nearly all actives have a fitted effect of over 65% in size
Target sequence (P39748 whole entry, looked up): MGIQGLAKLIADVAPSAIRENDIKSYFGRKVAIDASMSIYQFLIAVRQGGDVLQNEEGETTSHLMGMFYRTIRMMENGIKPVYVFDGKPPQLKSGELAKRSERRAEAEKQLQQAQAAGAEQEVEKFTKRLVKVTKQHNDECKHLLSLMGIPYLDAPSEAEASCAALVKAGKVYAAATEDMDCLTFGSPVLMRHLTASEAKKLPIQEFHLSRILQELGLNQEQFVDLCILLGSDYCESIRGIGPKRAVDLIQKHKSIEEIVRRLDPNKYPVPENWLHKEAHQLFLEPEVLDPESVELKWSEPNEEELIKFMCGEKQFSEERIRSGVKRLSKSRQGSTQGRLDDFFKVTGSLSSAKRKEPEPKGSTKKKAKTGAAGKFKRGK
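FEN1 at 10 nM, compound pretreatment for 15 min (room temperature), 50 nM final substrate to initiate; endpoint reads at 0 and 15 min; DMSO-only plates used as vehicle background.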
TDP1 block: inhibitors of human tyrosyl-DNA phosphodiesterase TDP1; Q9NUW8; recombinant TDP1, AlphaScreen DNA substrate cleavage; Potency, µM (highest dose often 130 µM), for the others: top-dose activity change, negative = inhibition, most hits filed as inhibitors; hit rate 0.28% among 350,000; AID 485290; note: % is set by controls: 0 for no effect and ±100 for the full control effect; nearly all actives have a fitted effect of over 40% in size
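Enzyme-compound mixtures sat 15 min at room temperature, followed by a 5 min reaction with 15 nM final substrate and 10 min with AlphaScreen beads. Recombinant human Tdp1 was used at 1 nM final.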
POLH inh: inhibitors of human DNA polymerase eta | Q9Y253 | recombinant Pol eta, fluorescent DNA replication assay | Potency, µM (highest dose often 114 µM), for inactives: at the highest dose activity change, negative = inhibition, usual class: inhibitors | hit rate 1.2% among 390,000; note: % is set by controls: 0 for no effect and ±100 for the full control effect
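Pol eta (10 nM) was preincubated with compounds for 15 min at room temperature, after which fluorescent replication substrate (50 nM final) was added to start the reaction. Fluorescence was read kinetically at 0 and 10 min.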
Pol iota inh: DNA polymerase iota (human) inhibition | Q9UNA4 | Pol iota fluorescent replication assay, 10 min | Potency, µM (highest dose often 115 µM), for the others: top-dose activity, negative = inhibition, most hits filed as inhibitors | hit rate 1% among 390,000 | AID 588590
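Fluorescent replication assay read twice, at 0 min and 10 min after adding 50 nM (final) substrate. Enzyme (10 nM) and compounds were first incubated 15 min at room temperature; enzyme-free buffer wells were negative controls.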
Pol beta inh: inhibitors of human DNA polymerase beta. Pol beta primer extension/strand displacement, fluorescence kinetic. Potency, µM (titrated, usually from 114 µM), without a hit: at the top dose activity change, negative = inhibition, most hits filed as inhibitors. hit rate 1.3% among 340,000; note: % is set by controls: 0 for no effect and ±100 for the full control effect
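Preincubation: enzyme (10 nM) with compound, 15 min, RT. Reaction: substrate added to 50 nM final. Reads: 0 and 10 min. Analysis: normalized, Hill fit.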
* hit, by the source's call; ? = inconclusive; . = no result shown; [ ] = remark or other dose. Calls come from the whole dose curve; as a rule, active = well fitted curve in the direction sought with a large enough effect; inconclusive = small, poorly fitted or top-dose-only effect, or another doubt; inactive = no such curve, though single readings can be large; an effect the other way counts as inactive or inconclusive. Potency is the fitted concentration of half-maximal effect.

SMILES	POLK inh	FEN1 inh	TDP1 block	POLH inh	Pol iota inh	Pol beta inh
COC(=O)C1CCN(C(=O)COC(=O)c2cc(-c3ccccc3)nc3ccc(OC)cc23)CC1	-45.2%	-15.0%	28.2µM*	39.8µM*	20µM*	.
COc1ccccc1CNC(=O)c1ccc(CS(=O)(=O)c2ccccc2OC)o1	3.4%	-0.6%	5.9%	5.8%	11.7%	22.9%
CC(=O)OC[C@@H]1O[C@@H](O/N=C2/C[C@@H](O)[C@@H](O)[C@@H]3[C@@H]4C(=O)N(C[C@@H]5CCCO5)C(=O)[C@H]4CC[C@H]23)[C@H](OC(C)=O)[C@H](OC(C)=O)[C@@H]1OC(C)=O	.	.	1.6%[21 µM]	.	.	.
CC(C)CCN1C(=O)c2ccc(C(=O)Nc3ccccc3C(=O)O)cc2C1=O	-7.8%	?	.	-14.6%	?	?
O=C1NC(c2ccccc2Br)=N/C1=C\c1ccco1	79.4µM*	-9.9%	.	-8.7%	?	?
CNC(=O)C1CCC(Cn2c(=O)c3sccc3n(CC(=O)Nc3ccc(C)c(C)c3)c2=O)CC1 (configuration not stated)	-1.1%	-3.9%	3.2%	-4.1%	5.0%	35.7%
O=c1cc(-c2cc(O)c(O)c([C@@H]3O[C@H](CO)[C@@H](O)[C@H](O)[C@H]3O)c2)oc2cc(O[C@@H]3O[C@H](CO)[C@@H](O)[C@H](O)[C@H]3O)cc(O)c12	11.2%[60.1 µM]	.	9.5%	.	.	.
CCc1cc(=O)oc2cc(C)c(CN3CCCCC3)c(O)c12	17.8µM*	50.1µM*	.	14.1µM*	7.94µM*	8.91µM*
CCOC(=O)c1c(C)[nH]c(C)c1C(=O)COC(=O)c1cccc(S(=O)(=O)NC)c1	-12.9%	2.5%	-1.9%	-11.1%	37.2%	0.9%
O=C(C[n+]1ccccc1)c1ccc(O)c(O)c1	?	10.7%	.	.	?	.
O=[N+]([O-])c1cccc2c(S(=O)(=O)N3CCCCC3)cccc12	-0.3%	-21.0%	4.8%	-7.4%	-4.8%	2.6%
c1coc(-c2nn3c(-c4ccco4)nnc3s2)c1	?	-1.7%	.	?	?	28.2µM*
CCN(CC)C(=O)CSc1nc2ccc(NC(=O)CSc3nnc(N)s3)cc2s1	?	-15.6%	1.1%	11.2µM*	12.6µM*	31.6µM*
CCOc1ccccc1NC(=O)CSc1nc2nc(-c3cccs3)cc(C(F)(F)F)c2c(=O)[nH]1	-30.7%	-7.3%	.	79.4µM*	?	?
Cc1ccc(NC2=CC(=O)c3sc(C)nc3C2=O)cc1	2.8%[60.1 µM]	.	17.4%	.	.	.
CCOc1ccc(NC(=O)CN(C)C(=O)c2cc(-c3ccco3)nc3ccccc23)cc1OCC	-0.2%	-14.4%	.	-9.4%	24.4%	.
O=C(NCCc1ccccc1)c1ccc(Cn2c(SCc3ccccc3)nc3cccnc32)cc1	-1.2%	10.1%	6.2%	-17.5%	3.0%	-7.2%
N#Cc1ccccc1OC1=NS(=O)(=O)c2ccccc21	.	.	1.8%	.	.	.
CCOc1ccc(CCNC(=O)c2cc3c(s2)-c2ccccc2OC3)cc1OCC	-3.4%	-12.7%	-6.8%	-8.6%	?	31.6µM*
O=C1N/C(=N\S(=O)(=O)Cc2ccccc2)S/C1=C/c1cccc([N+](=O)[O-])c1	-6.6%	-4.6%	8.2%	50.1µM*	?	-0.5%
COc1cc(-c2ccc(-[n+]3nc(-c4ccccc4)nn3-c3ccc([N+](=O)[O-])cc3)c(OC)c2)ccc1-[n+]1nc(-c2ccccc2)nn1-c1ccc([N+](=O)[O-])cc1	-2.0%[19.4 µM]	.	.	.	.	.
COc1ccc(-c2ccc3c(c2)S(=O)(=O)c2cccc(C(=O)NC4CC4)c2C3=O)cc1OC	-2.0%	-7.1%	-10.5%	-6.1%	?	.
Nc1nnc(CC(=O)N/N=C/c2cccc([N+](=O)[O-])c2)s1	-4.3%	-4.7%	-1.5%	-20.3%	12.3%	29.9%
O=c1oc2ccc3ccccc3c2cc1-c1nnc(Nc2ccc(F)cc2)s1	-12.7%	-7.0%	-3.1%[12.3 µM]	2.5%	5.6%	25.2%
Cc1cc(-c2sccc2Br)nc(-n2cccc2)n1	79.4µM*	1.8%	2.7%	-14.5%	?	-20.0%
COc1cccc2c(=O)c3cccc(N)c3[nH]c12	-11.8%	?	3.8%	?	-12.2%	25.1µM*
COc1ccc(/C=N/NC(=O)c2cc3cc(OC)c(OC)cc3[nH]2)cc1	-76.2%	-31.0%	.	?	-21.9%	6.31µM*
O=C(O)c1cn(-c2ccc(F)cc2)c2cc(N3CCNCC3)c(F)cc2c1=O	-11.1%	44.7µM*	6.8%[56.1 µM]	-6.4%	?	.

Screens (PubChem BioAssay)
